Measurements: PubChem BioAssay (EPA / NIEHS)
Results filed as inconclusive are left out. Calls of active or inactive are those of the source. The calls were made as follows: active = hit-call score of the fitted dose curve at least 0.9, where 1 is the maximum; inconclusive = response in the unintended direction; inactive = score below 0.9.

What follows are molecules tested against human Retinoid X Receptor beta (RXRb), RXRB (gene 6257) (UniProt P28702) (assay: ATG_RXRb_TRANS: Attagene TRANS-FACTORIAL HepG2 Assay for human Retinoid X Receptor beta (RXRb) (AID 2283013)).
human Retinoid X Receptor beta (RXRb), RXRB (gene 6257), sequence (P28702 whole entry, looked up, the tested form may be a part): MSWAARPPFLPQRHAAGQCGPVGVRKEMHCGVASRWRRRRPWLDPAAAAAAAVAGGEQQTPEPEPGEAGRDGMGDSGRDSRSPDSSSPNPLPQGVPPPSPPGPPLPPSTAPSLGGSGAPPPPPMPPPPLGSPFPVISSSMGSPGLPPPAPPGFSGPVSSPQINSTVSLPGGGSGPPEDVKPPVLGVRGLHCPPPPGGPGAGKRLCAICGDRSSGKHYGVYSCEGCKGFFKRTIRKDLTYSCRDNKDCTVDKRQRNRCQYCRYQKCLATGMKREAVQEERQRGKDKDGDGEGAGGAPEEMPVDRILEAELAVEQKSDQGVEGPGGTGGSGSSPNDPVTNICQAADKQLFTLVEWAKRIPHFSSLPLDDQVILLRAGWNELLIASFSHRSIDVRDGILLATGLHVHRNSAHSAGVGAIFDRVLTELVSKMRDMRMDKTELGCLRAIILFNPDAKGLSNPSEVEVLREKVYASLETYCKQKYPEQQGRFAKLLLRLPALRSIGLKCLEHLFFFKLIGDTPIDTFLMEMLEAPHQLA
Outline: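 Read-out: reporter mRNA induction via RT-PCR plus capillary electrophoresis fluorescence, analysed as signal increase relative to DMSO. Cells were human HepG2, transiently transfected with GAL4-UAS reporter constructs and chimeric receptor-Gal4 fusions, dosed for 24 h.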
For `CC(=O)NS(=O)(=O)c1ccc(N)cc1`, the outcome was “inactive”. With `O=[N+]([O-])C1(Br)COCOC1` the outcome was “inactive”. With `FC(F)(F)C(=NOCC1OCCO1)c1ccc(Cl)cc1` the AC50 was 20.4 µM (active). For `Cc1ccc(C(C)(C)C)cc1`, the outcome was “inactive”. For `CC1=Nc2ccc3ccccc3c2C1(C)C`, the outcome was “inactive”. In the case of `O=C1C=CC(=O)O1`, the outcome was “inactive”. In the case of `COc1ccc([C@@H]2CC(=O)c3c(O)cc(O[C@@H]4O[C@H](CO[C@@H]5O[C@@H](C)[C@H](O)[C@@H](O)[C@H]5O)[C@@H](O)[C@H](O)[C@H]4O)cc3O2)cc1OC`, the outcome was “inactive”. `O=C(O)CCCCCCCCCC(=O)O` was tested, and the outcome was “inactive”. For `CC(C)(C)C(=O)C=Cc1ccc(Cl)cc1`, the AC50 was 24.4 µM (active). With `CC(C)(Oc1ccc(C2CC2(Cl)Cl)cc1)C(=O)O` (configuration not stated) the outcome was “inactive”. For `Cc1ccc2oc(=O)ccc2c1`, the outcome was “inactive”. With `COc1c2ccoc2cc2oc(=O)ccc12` the outcome was “inactive”. With `CCOC(=O)c1ccc(N(C)C)cc1` the outcome was “inactive”. For `Cc1ccc(N/N=c2\c(=O)cc/c(=N/Nc3ccc(S(=O)(=O)O)cc3)c2=O)c(C)c1`, the outcome was “inactive”. `CCCCCCC1(C)CCC(=O)O1` (configuration not stated) was tested, and the outcome was “inactive”. With `OCCN(CCO)c1ccccc1` the outcome was “inactive”. With `CCC(CO)CO` the outcome was “inactive”. For `CC(=O)Oc1ccc(C)cc1`, the outcome was “inactive”. With `Cc1cccc(C(=O)O)c1` the outcome was “inactive”. With `O=P(O)(O)Oc1ccccc1` the outcome was “inactive”. With `O=C1OC(=O)c2cc(Oc3ccc4c(c3)C(=O)OC4=O)ccc21` the outcome was “inactive”. With `COc1cc(NC(=O)CC(C)=O)c(OC)cc1Cl` the outcome was “inactive”.
